# Values quoted from earlier work, collected in PubChem BioAssay AID977611.
# About 3,900 (100%) of roughly 3,900 compounds were called active. Cut-off not given; nearly all actives show Kd up to about 4200 µM. So high a share suggests a set chosen from earlier hits. Some of the results follow. *1 amine or outer side, *2 acyl side, *3 side chain or, on linkers, in order; H or OH if unused. Where a SMILES comes first, the peptide text is derived from it. Non-standard residues stand in square brackets, D forms with d. Square brackets hold non-standard residues; d marks the D form. Residues, ends and D or L forms follow the SMILES beside them. Bridges are numbered along the chain shown (N, C = ends). Peptide text beside a SMILES is read from it. [ ]: non-standard residue; d: D form. The star is where a group is joined. * marks the point of attachment. X1 = C[C@@](/C=C/CC=[*:3])(N[*:1])C(=O)[*:2]; Orn(CH(NH2)2) = NC(N)NCCC[C@H](N)C(=O)O; Benzoyl(4-Br) = O=C(c1ccc(Br)cc1)*; Benzoyl(4-F) = O=C(c1ccc(F)cc1)*; S5 = C=CCCC[C@](C)(N)C(=O)O; ΔPro = O=C(O)[C@@H]1C=CCN1; Butyryl = CCCC(=O)*
# Assay: PubChem AID 977611
# Details: PDB protein-ligand complexes, literature Kd
compound,measurement,setting,value
H-EDMYRAADEIAKE-OH,Kd,"protein: E3 ubiquitin-protein ligase RNF31 HOIP 5-180, PDB entry 4oyk",0.18 µM (active)
CO/N=C(\C(=O)N[C@@H]1C(=O)N2C(C(=O)O)=C(COC(C)=O)CS[C@H]12)c1csc(N)n1,Kd,"protein: PA4794, PDB entry 4kot",3.5 µM (active)
CO/N=C(\C(=O)N[C@@H]1C(=O)N2C(C(=O)O)=C(COC(N)=O)CS[C@H]12)c1ccco1,Kd,"protein: PA4794, PDB entry 4kov",177 µM (active)
Cc1oc2ccc(NS(=O)(=O)c3ccc(Cl)cc3)cc2c1C(=O)O,Kd,"protein: Non-structural protein 5, PDB entry 3vws",225 µM (active)
CC[C@H](C)[C@H](NC(=O)[C@H](CCCCNC(=O)c1ccc(F)cc1)NC(=O)[C@H](CO)NC(=O)[C@@H](NC(=O)[C@@H]1CCCN1C(=O)[C@@H](N)Cc1c[nH]c2ccccc12)[C@@H](C)O)C(=O)O (H-WPTSK(Benzoyl(4-F))I-OH),Kd,"protein: Golgi-associated PDZ and coiled-coil motif-containing protein CAL PDZ (CALP) domain, PDB entry 4nms",11.4 µM (active)
CC[C@H](C)[C@H](NC(=O)[C@H](CCCCNC(=O)c1ccc(Br)cc1)NC(=O)[C@H](CO)NC(=O)[C@@H](NC(=O)[C@@H]1CCCN1C(=O)[C@@H](N)Cc1c[nH]c2ccccc12)[C@@H](C)O)C(=O)O (H-WPTSK(Benzoyl(4-Br))I-OH),Kd,"protein: Golgi-associated PDZ and coiled-coil motif-containing protein CAL PDZ (CALP) domain, PDB entry 4nmv",11.1 µM (active)
H-WPK(Ac)SII-OH,Kd,"protein: Golgi-associated PDZ and coiled-coil motif-containing protein CAL PDZ (CALP) domain, PDB entry 4nmp",91.9 µM (active)
CN1CCC/C=C\CCCC(=O)Cc2c(Cl)c(O)cc(O)c2C1=O,Kd,"protein: Hsp90 N-terminal domain, PDB entry 4ce3",110 µM (active)
CN1CC/C=C/CCCCCC(=O)Cc2c(Cl)c(O)cc(O)c2C1=O,Kd,"protein: Hsp90 N-terminal domain, PDB entry 4ce2",144 µM (active)
CN1CC/C=C/CCCCCCC(=O)Cc2c(Cl)c(O)cc(O)c2C1=O,Kd,"protein: Hsp90 N-terminal domain, PDB entry 4ce1",41.8 µM (active)
O=c1cc(-c2ccc(O)cc2)oc2ccccc12,Kd,"protein: Tankyrase-2, PDB entry 4kzq",0.788 µM (active)
CC(C)C[C@H](NC(=O)[C@H](Cc1ccc(O)cc1)NC(=O)[C@H](CO)NC(=O)CNC(=O)[C@H](Cc1ccc(O)cc1)NC(=O)[C@@H]1CCCN1C(=O)[C@H](Cc1ccc(O)cc1)NC(=O)[C@H](Cc1c[nH]c2ccccc12)NC(=O)[C@@H](NC(=O)[C@@H](N)CCCNC(N)N)C(C)C)C(=O)N[C@H](C(=O)N[C@@H](C)C(=O)N[C@@H](CO)C(=O)NCC(=O)N[C@@H](CO)C(=O)O)[C@@H](C)O (H-[Orn(CH(NH2)2)]VWYPYGSYLTASGS-OH),Kd,"protein: Concanavalin A(ConA), PDB entry 1jyc",46 µM (active)
CC[C@H](C)[C@H](N)C(=O)N[C@H](C(=O)NCC(=O)NCC(=O)N[C@@H](Cc1ccc(O)cc1)C(=O)N1CCC[C@H]1C(=O)N[C@@H](Cc1c[nH]c2ccccc12)C(=O)N[C@@H](Cc1c[nH]c2ccccc12)C(=O)N[C@@H](CCSC)C(=O)O)C(C)C (H-IVGGYPWWM-OH),Kd,"protein: Hepatocyte growth factor HGF-Beta V495, PDB entry 4o3t",43 µM (active)
CC(C)C[C@H](NC(=O)[C@@H]1CCCN1C(=O)[C@H](CO)NC(=O)[C@H](Cc1ccc(O)cc1)NC(=O)[C@@H](NC(=O)[C@H](Cc1c[nH]c2ccccc12)NC(=O)[C@H](CO)NC(=O)[C@H](CCCNC(N)N)NC(=O)[C@H](CCC(=O)O)NC(=O)[C@H](CC(=O)O)NC(=O)[C@@H](NC(=O)[C@@H]1C=CCN1C(=O)[C@H](Cc1ccccc1)NC(=O)[C@@H](N)Cc1ccc(O)cc1)[C@@H](C)O)C(C)C)C(=O)N[C@@H](Cc1c[nH]cn1)C(=O)O (H-YF[ΔPro]TDE[Orn(CH(NH2)2)]SWVYSPLH-OH),Kd,"protein: clathrin adaptor AP-2 complex subunit beta-1, PDB entry 3h1z",22 µM (active)
CC[C@H](C)[C@H](NC(=O)[C@@H]1CCCN1C(=O)CNC(=O)[C@H](CC(N)=O)NC(=O)[C@@H]1CCCN1C(=O)[C@H](CO)NC(=O)[C@H](Cc1ccccc1)NC(=O)[C@H](CC(C)C)NC(=O)[C@H](Cc1ccc(O)cc1)NC(=O)[C@@H](N)CC(N)=O)C(=O)N[C@@H](C)C(=O)N[C@@H](CCCNC(N)N)C(=O)N[C@@H](C)C(=O)N[C@@H](Cc1c[nH]c2ccccc12)C(=O)O (H-NYLFSPNGPIA[Orn(CH(NH2)2)]AW-OH),Kd,"protein: Ephrin type-B receptor 4, PDB entry 2bba",0.07 µM (active)
CC[C@H](C)[C@H](NC(=O)[C@@H]1CCCN1C(=O)CNC(=O)[C@H](C)N)C(=O)N[C@@H](CO)C(=O)N[C@@H](CC(C)C)C(=O)N[C@@H](CC(N)=O)C(=O)N[C@@H](Cc1c[nH]c2ccccc12)C(=O)N[C@@H](Cc1ccccc1)C(=O)N[C@@H](CCC(=O)O)C(=O)N[C@@H](CCC(=O)O)C(=O)N[C@@H](CC(C)C)C(=O)N[C@@H](CO)C(=O)N[C@@H](C)C=O (H-AGPISLNWFEELSA-aldehyde),Kd,"protein: Partner and localizer of BRCA2, PDB entry 3eu7",0.66 µM (active)
CC[C@H](C)[C@@H]1NC(=O)[C@@](C)(NC(=O)[C@H](CCC(N)=O)NC(=O)[C@@H]2CCCN2C(=O)[C@H](Cc2c[nH]c3ccccc23)NC(=O)[C@@H](N)CCCNC(N)N)CCC/C=C\C/C=C/[C@@](C)(C(=O)N[C@@H](Cc2c[nH]cn2)C(=O)N[C@H](C(=O)N[C@@H](CCCNC(N)N)C(=O)N[C@@H](CCCNC(N)N)C(=O)N[C@H](C(=O)N[C@@H](Cc2c[nH]c3ccccc23)C(=O)O)C(C)C)C(C)C)NC(=O)[C@H](CC(=O)O)NC(=O)[C@H](CC(C)C)NC1=O (H-[Orn(CH(NH2)2)]WPQ[S5]ILD[X1]HV[Orn(CH(NH2)2)][Orn(CH(NH2)2)]VW-OH; staple (Z) 5-9),Kd,"protein: Catenin beta-1, PDB entry 4djs",0.013 µM (active)
C[C@H](N)C(=O)N[C@@H](CCCN=C(N)N)C(=O)N[C@H](C(=O)N[C@@H](CCCCN)C(=O)N[C@@H](CCC(N)=O)C(=O)N[C@H](C(=O)N[C@@H](C)C(=O)N[C@@H](CCCN=C(N)N)C(=O)N[C@@H](CCCCN)C(=O)N[C@@H](CO)C(=O)N[C@H](C(=O)NCC(=O)O)[C@@H](C)O)[C@@H](C)O)[C@@H](C)O,Kd,"protein: histone acetyltransferase Hat1p/Hat2p/H4 peptide complex, PDB entry 4psx",0.34 µM (active)
H-GCARSEG-OH,Kd,"protein: WD repeat-containing protein 5, WDR5, PDB entry 4es0",0.103 µM (active)
CCCC(=O)NCCCC[C@H](NC(=O)[C@]1([C@@H](C)O)N[C@@](O)([C@@H](N)CCCN=C(N)N)O1)C(=O)N[C@@H](CCC(N)=O)C(=O)N[C@H](C(=O)N[C@@H](C)C(=O)N[C@@H](CCCN=C(N)N)C(=O)O)[C@@H](C)O (H-[X1]K(Butyryl)QTAR-OH),Kd,"protein: NAD-DEPENDENT PROTEIN DEACETYLASE SIRTUIN-3, MITOCHONDRIAL Sirt3, PDB entry 4v1c",25.1 µM (active)
H-TKQTARK(Ac)S-NH2,Kd,"protein: Protein AF-9 AF9 YEATS, PDB entry 4tmp",3.7 µM (active)
C[C@H](N)C(=O)N[C@@H](CCCN=C(N)N)C(=O)N[C@H](C(=O)N[C@@H](CCCCN)C(=O)N[C@@H](CCC(N)=O)C(=O)N[C@H](C(=O)N[C@@H](C)C(=O)N[C@@H](CCCN=C(N)N)C(=O)N[C@@H](CCCCN)C(=O)N[C@@H](CO)C(=O)O)[C@@H](C)O)[C@@H](C)O,Kd,"protein: DNA (cytosine-5)-methyltransferase 3A DNMT3A-DNMT3L, PDB entry 4u7t",2.14 µM (active)
C[C@H](N)C(=O)N[C@@H](C)C(=O)N[C@@H](C)C(=O)N[C@@H](C)C(=O)N[C@@H](C)C(=O)N[C@@H](C)C(=O)N[C@@H](C)C(=O)N[C@@H](C)C(=O)N[C@@H](C)C(=O)N[C@@H](C)C(=O)O,Kd,"protein: Transportin 1 (Trn1), PDB entry 2z5o",1 µM (active)
H-ARTAA-OH,Kd,"protein: WD repeat-containing protein 5 WDR5, PDB entry 4o45",70 µM (active)
